Assay results published in PubChem BioAssay (NCI).
This is part of a sample that, as a whole, favours compounds with a hit. Of some 83,000 tested, about 20% had one in any assay.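 Single-dose data. Exposure time 48 hours. Values below 10 considered active.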 Activity calls are given as the source filed them.

Columns and labels:
Assay in all cases: NCI-60 one-dose screen, 48 h (100 = growth as untreated, 0 = no growth, -100 = all killed)
Conditions in all cases: 10 µM unless noted
[1] = tested on: NCI-H23 lung
[2] = tested on: NCI-H226 lung
[3] = tested on: NCI-H322M lung
[4] = tested on: HOP-62 NSCLC
[5] = tested on: NCI-H460 lung
[6] = tested on: HOP-92 NSCLC
[7] = tested on: NCI-H522 lung
[8] = tested on: A549/ATCC NSCLC
[9] = tested on: 786-0 renal
[10] = tested on: COLO 205 colon
[11] = tested on: DU-145 prostate
[12] = tested on: K-562 leukemia
[13] = tested on: MALME-3M melanoma
[14] = tested on: MDA-MB-231 breast
[15] = tested on: RXF 393 renal
[16] = tested on: SF-268 CNS
[17] = tested on: SF-295 CNS
[18] = tested on: SF-539 CNS
[19] = tested on: UACC-257 melanoma
[20] = tested on: M14 melanoma

Measured: growth

c1ccc(-c2cc3n4c(-c5ccccc5)nn(-c5ccccc5)c4cnc-3n2)cc1
active: [7] 9.2% | [15] -16.1%
inactive: [1] 58.1% | [2] 73.4% | [3] 23.6% | [4] 102% | [5] 54.9% | [6] 51.2% | [8] 31.3% | [9] 75.5% | [10] 75.1% | [11] 38.6% | [12] 104% | [13] 60.1% | [14] 36.2% | [16] 46.1% | [17] 30.7% | [18] 48% | [19] 22.1% | [20] 71.4%

c1ccc(Cn2cc(-c3nc4ccccc4s3)c3cccnc32)cc1
inactive: [1] 96.6% | [2] 92.4% | [3] 101% | [4] 96.1% | [5] 102% | [6] 98.3% | [7] 87.9% | [8] 104% | [9] 104% | [10] 118% | [11] 102% | [12] 129% | [13] 95% | [14] 84% | [15] 115% | [16] 99% | [17] 102% | [18] 100% | [19] 110% | [20] 106%

C=CC(=O)Nc1cccc(-c2nc(SC)nc(Nc3cccc(OC)c3)c2C#N)c1
inactive: [1] 81% | [2] 70.9% | [3] 94.5% | [4] 85.5% | [5] 86% | [6] 29.5% | [7] 58.7% | [8] 57.3% | [9] 62.7% | [10] 93.3% | [11] 54.6% | [12] 54.6% | [13] 77.6% | [14] 71.4% | [15] 36.9% | [16] 57.1% | [17] 77.8% | [18] 71.3% | [19] 82.3% | [20] 60.6%

CSc1nc(NCCO)c(C#N)c(-c2cccc([N+](=O)[O-])c2)n1
inactive: [1] 99.5% | [2] 93.1% | [3] 102% | [4] 91.6% | [5] 101% | [6] 79.4% | [7] 92.3% | [8] 105% | [9] 100% | [10] 116% | [11] 108% | [12] 90.8% | [13] 111% | [14] 86.5% | [15] 104% | [16] 95.6% | [17] 98.3% | [18] 96.7% | [19] 115% | [20] 104%

CC(C)n1c(/C=C/[C@@H](O)C[C@@H](O)CC(=O)O)c(-c2ccc(F)cc2)c2ccccc21
inactive: [1] 38.4% | [2] 64.1% | [3] 43.7% | [4] 73.4% | [5] 32.5% | [8] 61.3% | [9] 64% | [10] 75.4% | [11] 97.9% | [12] 66.4% | [13] 79.6% | [14] 15.7% | [15] 50.9% | [16] 43.6% | [17] 16.8% | [18] 83.5% | [19] 79.4% | [20] 55.5%
active: [6] -29.1% | [7] 0.551%

CCCSc1ccc2nc(NC(=O)OC)[nH]c2c1
inactive: [1] 24% | [2] 23.2% | [3] 60.1% | [4] 35.2% | [6] 33.6% | [8] 16.5% | [9] 31% | [11] 16.1% | [12] 14.7% | [13] 42% | [14] 18.8% | [16] 44.8% | [19] 59.3%
active: [5] 6.79% | [7] -35.7% | [10] 5.29% | [15] -4.86% | [17] -2.45% | [18] 4.44% | [20] 0.47%

COc1cc2nc(N3CCCC3)nc(NCCc3ccccc3)c2cc1OC
inactive: [1] 59.5% | [2] 90.5% | [3] 75.2% | [4] 68.5% | [5] 10.1% | [6] 74.6% | [7] 61.7% | [8] 18.5% | [9] 81.5% | [11] 37.6% | [13] 82.1% | [14] 59.3% | [15] 67.9% | [16] 87.2% | [17] 80% | [18] 86.1% | [19] 115% | [20] 78.4%
active: [10] -84.8% | [12] -19.3%
